Structures are written as SMILES. This is part of a sample that, as a whole, favours compounds with a hit. Of some 83,000 tested, about 20% had one in any assay.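 Treatment: one concentration, 48 hours, 96-well format. Scoring: percent growth, with anything below 10 considered active.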 Unmarked numbers belong to inactive results. Calls of active or inactive are those of the source.

The test deals with NCI-H322M lung. Kind of test: NCI-60 one-dose screen, 48 h (100 = growth as untreated, 0 = no growth, -100 = all killed). As to conditions: 10 µM unless noted. Here is the method:
Growth inhibition of the NCI-H322M human Non-Small Cell Lung tumor cell line is measured as a screen for anti-cancer activity. Cells are grown in 96 well plates and exposed to the test compound for 48 hours. Compounds are tested at a single concentration, which is 10^-5 M for most compounds. The reported endpoint is percent growth (GI% or GIPRCNT), where numbers from 0 - 100% represent growth inhibition, and numbers from -100% - 0 represent cell death. For example, a value of 40 represents 60% growth inhibition. A value of 0 means no net growth occurred over the course of the experiment. A value of -40 indicates 40% of cells at the beginning of the experiment died by the end of the experiment. A value of -100 means all cells are dead at the end of the experiment.
NCI-60 Human Tumor Cell Lines Screen was performed using the standard one-dose NCI protocol, which is described in more detail at https://dtp.cancer.gov/discovery_development/nci-60/default.htm.
Compounds with GIPRCNT values below 10 were considered active. Activity score was based on GIPRCNT using the following formula: […]
Score is 0 for GIPRCNT values of 100 or above, 50 for GIPRCNT values of 0, and 100 for GIPRCNT values of -100.
As to `O=C1c2cccc3c(-c4ccc(-c5nc6c7ccccc7c7ccccc7c6[nH]5)cc4)ccc(c23)C(=O)N1CCN1CCNCC1`, the growth was 75.3%.

`O=C1NN(C(=O)c2ccc(O)cc2)C(c2ccccc2)=N/C1=C\c1cn(-c2ccccc2)nc1-c1ccccc1`: the growth was 97%.

Turning to `COc1ccc(/C(C)=C(\c2ccc(Cl)cc2)c2ccc(OCCN3CCCC3)cc2)cc1F`, the growth is 62.2%.

For `Clc1ccc(-c2nc(NCCc3ccccc3)nc3c(NCCc4ccccc4)cnn23)cc1`, the growth is 73.7%.

`CC(C)N(CCOC(=O)Nc1ccccc1Cl)C(C)C`: the growth was 102%.

For `O=C(O)c1ccccc1C(=O)Nc1ccc(Cl)cc1`, the growth is 101%.

Consider `CCCCC1COc2cccc3c(SCC(=O)N(C)c4cccc(Cl)c4)cc[n+]1c23` (stereo not given), for which the growth is 107%.

Regarding `Cc1nc(Nc2ccc(NC(=S)Nc3ccccc3)cc2)c2ccccc2n1`, the growth is 103%.

Consider `O=c1[nH]c(NCc2nnnn2-c2ccc(Br)cc2)nc2sc3c(c12)CCCC3`, for which the growth was 91.1%.

Consider `CCCn1nc(-c2ccccc2)c2c(-c3ccccc3)onc2c1=O`, for which the growth is 95.4%.

As for `N#Cc1c(NC(=O)c2ccccc2I)sc2c1CCCC2`, the growth was 88.5%.

Regarding `CCCCCCCCn1cc(C2=C(c3coc4ccc(OC)cc34)C(=O)NC2=O)c2ccccc21`, the growth is 99%.

Turning to `Cn1nnnc1-c1ccc(N)cc1`, the growth is 92.7%.

For `Cc1nc2ccc(C(=O)NCc3cc(C(=O)O)c(C)o3)cc2nc1C`, the growth is 96.9%.

For `CC(C)OC(=O)NNC(=O)c1ccncc1`, the growth is 92.3%.

Turning to `C=CCOc1cccc(/C=C2\SC(=Nc3ccc(O)cc3)NC2=O)c1`, the growth was 53.5%.

For the compound `Cc1cc(C)on1`, the growth was 111%.

Regarding `[2H]c1nc(Nc2ncc(F)c(-c3cc(F)c4nc(C)n(C(C)C)c4c3)n2)c([2H])c([2H])c1CN1CCN(C([2H])([2H])C([2H])([2H])[2H])CC1`, the growth was 44.6%.

On to `N=C(N)c1ccc(-c2ccc(-c3ccc(Cl)cc3Cl)o2)cc1`, for which the growth is -53.9% (active).

Regarding `CC(=O)c1sc(-c2ccccc2)cc1N`, the growth was 96.9%.

With `C#C[C@]1(O)CC[C@H]2[C@@H]3CC=C4c5sc(N=C(N)N)nc5CC[C@]4(C)[C@H]3CC[C@@]21C`, the growth is 27.9%.

As to `Cc1nc(C)c(-c2nn3c(-c4cccc(F)c4)nnc3s2)s1`, the growth was 106%.

Consider `Nc1c(C(=O)c2ccc(Cl)s2)sc2nc3c(cc12)CCCC3`, for which the growth is 103%.

For `CCCN1CCN(c2ccc3nc(-c4ccc5nc(-c6cc(OC)c(OC)c(OC)c6)[nH]c5c4)[nH]c3c2)CC1`, the growth is 94%.

As to `Fc1ccc(Nc2ccc3cc(OCCCN4CCOCC4)ccc3n2)cc1F`, the growth was 71.4%.

Turning to `Cc1c(C)c2c(c(C)c1NC(=O)/C=C\C(=O)O)CCC(C)(CCCC(C)CCCC(C)CCCC(C)C)O2` (stereo not given), the growth is 102%.

Regarding `CCn1nc(C#Cc2c(C)ccc3c(Nc4ccc(Cl)cc4)nccc23)c2c(N)ncnc21`, the growth is 29.2%.

With `O=C1/C(=C/c2ccc([N+](=O)[O-])cc2)COc2ccc(O)c(O)c21`, the growth was 42.7%.

For `CCCCCCCCc1cc[n+](CC(=O)c2ccc(Br)cc2)cc1`, the growth was 96.2%.

`O=C1C(Cl)C(c2ccccc2Cl)N1n1cnnc1` (stereo not given): the growth is 93.5%.

For the compound `O=[N+]([O-])c1ccccc1C(O)Cc1ccc2ccccc2n1` (stereo not given), the growth is 85.9%.

On to `O=C1/C(=C/c2ccccc2[N+](=O)[O-])COc2ccc(O)c(O)c21`, for which the growth was 33.3%.

For `COc1ccc(OC)c(Nc2nc3nonc3nc2Nc2cccc(Br)c2)c1`, the growth is 5.13% (active).

As to `Oc1ccccc1-c1nc2ccccn2c1NCCN1CCOCC1`, the growth is 91.7%.

For `COc1cc(-c2cc(-c3ccc(Nc4nc(Nc5ccccc5)nc(Nc5ccc(Cl)cc5)n4)cc3)nc(N)n2)cc(OC)c1OC`, the growth was 81.9%.

`Nc1nc(I)c2ncn(C3OC(CO)C(O)C3O)c2n1` (stereo not given): the growth is 105%.

Take `C/C(Cc1ccc(Cl)cc1)=C(/c1ccc(Cl)cc1)c1ccc(OCCN(C)C)cc1`: the growth was 91.2%.

As to `Nc1ccc(CCCCc2ccccc2)c(Cl)c1`, the growth is 85%.

With `N#Cc1c(Oc2ccc([N+](=O)[O-])cc2)nc2sc3cc(Cl)ccc3n2c1=N`, the growth is 98.2%.

In the case of `C=C(C)C1CCC(=C)C2CCC3(C)OC12/C=C(/COC(C)=O)CCC3O` (stereo not given), the growth was 97.9%.

The values above are taken from PubChem BioAssay (NCI).
